Compound activity deposited in PubChem by National Center for Advancing Translational Sciences (NCATS).
NPC1 prom act: activates the NPC1 promoter; hit rate 2.4% among 320,000; Potency, µM (titrated, usually from 9.22 µM), for inactives: at the top dose activation, hits mostly activators; Huh7 NPC1 promoter luciferase reporter, 24 h; AID 485313; also: % of control where 0% means no effect; nearly all actives have a fitted effect of over 60% in size
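Huh7 cells stably carrying NPC1 promoter–luciferase, plated in Opti-MEM with 10% FBS for 2 h, were exposed to compound in DMSO for 24 h at 37 °C; luciferase reagent was added for 10 min and luminescence read.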
SMN2 splice up: increases expression of the SMN2 splice variant. HEK293 SMN2-luciferase splicing reporter, luminescence, 30-36 h. Potency, µM (doses to about 46.1 µM), without a hit: at the highest dose activity change, positive = activation, usual class: activators. hit rate 2.8% among 210,000. AID 1458; also: % of control where 0% means no effect; nearly all actives have a fitted effect of over 55% in size
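HEK293 cells carry an SMN2 minigene-luciferase reporter in which exon 7 inclusion puts luciferase in frame. Cells were seeded at 2000 cells/well, attached for 10-12 hours, then exposed to compounds for 30-36 hours at 37C before ONE-Glo luminescence.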
ELG1 genotox: induces genotoxicity in HEK293T cells with luciferase-tagged ELG1 | hit rate 1.3% among 330,000 | Potency, µM (series often up to 46 µM), for the others: top-dose activity change, positive = activation, hits mostly activators | HEK293T ELG1-luciferase reporter, luminescence, 16 h; also: % of control where 0% means no effect; nearly all actives have a fitted effect of over 60% in size
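Genotoxicity was scored as increased ELG1-luciferase reporter signal, measured by ONE-Glo luminescence (30 min, room temperature). Compound or vehicle exposure of the HEK293T reporter cells lasted 16 hr at 37°C.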
FLuc counter: counter-screen for miR-21 project: firefly luciferase inhibitors or activators | P08659 | purified FLuc, Km substrates, luminescence inhibition | Potency, µM (series often up to 57.5 µM), inactives show at the highest dose activity change, negative = inhibition, hits mostly inhibitors | hit rate 6.9% among 360,000 | AID 588342;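 also: plate controls were vehicle for no effect and reference inhibitor for full effect; nearly all actives have a fitted effect of over 55% in size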
Target sequence (P08659 whole entry, looked up): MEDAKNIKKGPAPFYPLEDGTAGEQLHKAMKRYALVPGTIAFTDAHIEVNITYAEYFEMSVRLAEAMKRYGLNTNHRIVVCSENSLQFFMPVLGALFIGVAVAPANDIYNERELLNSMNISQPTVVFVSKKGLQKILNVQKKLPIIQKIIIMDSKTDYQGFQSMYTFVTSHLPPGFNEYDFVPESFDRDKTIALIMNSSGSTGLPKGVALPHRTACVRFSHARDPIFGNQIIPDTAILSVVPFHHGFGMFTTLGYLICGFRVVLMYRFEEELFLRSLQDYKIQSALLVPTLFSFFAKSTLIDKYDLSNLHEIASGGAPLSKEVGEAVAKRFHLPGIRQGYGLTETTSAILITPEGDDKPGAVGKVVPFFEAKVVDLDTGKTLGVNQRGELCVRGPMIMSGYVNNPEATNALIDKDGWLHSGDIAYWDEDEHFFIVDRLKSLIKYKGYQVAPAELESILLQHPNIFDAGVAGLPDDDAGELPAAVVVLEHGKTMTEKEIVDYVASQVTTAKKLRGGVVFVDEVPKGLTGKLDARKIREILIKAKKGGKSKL
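Purified P. pyralis luciferase, 10 nM final, with Km-level 10 uM D-luciferin and 10 uM ATP in 50 mM Tris acetate pH 7.5, 10 mM Mg acetate, 0.01% Tween-20, 0.05% BSA; 6-point qHTS titration about 60 µM downward; luminescence read.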
Luc counter: blocks Kinase-Glo luciferase, a counter-screen artifact; hit rate 0.28% among 200,000; Q27757; Kinase-Glo luciferase, ATP luminescence, 8 min; AID 1379; Potency, µM (highest dose often 38.3 µM), inactives show at the highest dose activity change, negative = inhibition, actives largely listed as inhibitors; also: % is scaled to controls: 0 for no effect and ±100 for the full control effect; nearly all actives have a fitted effect of over 60% in size
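Luminescence was the read-out, taken after 8-minute incubation at ambient temperature. Luciferase turned over luciferin with 10 uM ATP in imidazole pH 7.2 buffer containing KCl, MgCl2, Tween 20 and BSA.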
Rab9 prom act: activators of Rab9 promoter. Huh7 Rab9 promoter-luciferase reporter, luminescence, 24 h. Potency, µM (top dose mostly 9.22 µM), without a hit: at the highest dose activation, negative = inhibition, hits mostly activators. hit rate 2.8% among 320,000. AID 485297; also: % of control where 0% means no effect; nearly all actives have a fitted effect of over 60% in size
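Huh7 cells stably carrying a Rab9 promoter-luciferase reporter, 1500 cells per well in OP-MEM I with 10% FBS, treated with compound 24 hours at 37C. Luciferase activity read by luminescence after 10 minutes with Amplite reagent.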
* hit, by the source's call; [ ] = another dose, or the depositor's remark. Hits are enriched below; roughly 7.5% of the tested compounds scored in any of these assays. Calls follow the shape of the dose curve; as a rule, active = well fitted curve in the direction sought with a large enough effect; inconclusive = small, poorly fitted or top-dose-only effect, or another doubt; inactive = no such curve, though single readings can be large; an effect the other way counts as inactive or inconclusive. Potency is read from the fitted curve at half-maximal effect.

How did Clc1ccsc1-c1ccnc(-n2cccc2)n1 do in these assays?
NPC1 prom act: 12%; SMN2 splice up: 7%; ELG1 genotox: 12%; FLuc counter: 17µM*; Luc counter: -1%; Rab9 prom act: -2%

How did CCOc1cccc(C(=O)Nc2nnc(-c3ccco3)s2)c1 do in these assays?
NPC1 prom act: inconclusive; SMN2 splice up: 2.8µM*; ELG1 genotox: inconclusive; FLuc counter: 4.8µM*; Luc counter: -5%; Rab9 prom act: 4µM*

Results for O=C(N1CCCC1)N1CCN(c2ncnc3c(-c4ccc(Cl)cc4)nsc23)CC1 ?
NPC1 prom act: 22%; SMN2 splice up: inconclusive; ELG1 genotox: inconclusive; FLuc counter: 17µM*; Luc counter: -3%; Rab9 prom act: 11%

How did O=C(Nc1ccccc1)N1CCCC2CCCCC21 (stereo not drawn) do in these assays?
NPC1 prom act: inconclusive; SMN2 splice up: 11µM*; ELG1 genotox: 21µM*; FLuc counter: 15µM*; Luc counter: -5%; Rab9 prom act: 3.2µM*

Results for COc1ccc(C(=O)CSc2ccccc2C(=O)O)cc1 ?
NPC1 prom act: 2.2µM*; SMN2 splice up: 11µM*; ELG1 genotox: 19%; FLuc counter: 9.5µM*; Luc counter: 0%; Rab9 prom act: inconclusive

What do the screens show for `O=C(O)COc1ccc(/C=C/c2nc(-c3ccccc3O)n[nH]2)cc1`?
NPC1 prom act: -5%; ELG1 genotox: -6%; FLuc counter: 11µM*; Rab9 prom act: -2%

Results for CSCCC(NS(=O)(=O)c1ccc2c(c1)OCCO2)C(=O)N(C)Cc1ccccc1F (stereo not drawn) ?
NPC1 prom act: 1%; ELG1 genotox: -11%; FLuc counter: 6%; Rab9 prom act: -1%

Results for Cc1csc(NC(=O)CCC(=O)N(CC(=O)NC2CCCCC2)c2ccccc2)n1 ?
NPC1 prom act: -8%; ELG1 genotox: -9%; FLuc counter: 1%; Rab9 prom act: -11%

How did CN(C)S(=O)(=O)c1ccc(NC(=O)COc2cccc3c2OC(C)(C)C3)cc1 do in these assays?
NPC1 prom act: 0%; ELG1 genotox: -3%; FLuc counter: -2%; Rab9 prom act: -2%

What do the screens show for `Nc1nn(-c2ccccc2)c(N)c1N=Nc1cccc(F)c1`?
NPC1 prom act: inconclusive; ELG1 genotox: 6.5µM*; FLuc counter: 4.3µM*; Rab9 prom act: inconclusive

What do the screens show for `COc1cccc(C(=O)Oc2ccc(/C=N/Nc3ccc(C(=O)O)cc3)cc2OC)c1`?
NPC1 prom act: 0.45µM*; ELG1 genotox: inconclusive; FLuc counter: 24µM*; Rab9 prom act: inconclusive

How did Cc1cccc(C(=O)NC(=S)Nc2ccccc2C(F)(F)F)c1 do in these assays?
NPC1 prom act: 17%; SMN2 splice up: 2%; ELG1 genotox: -1%; FLuc counter: -19%; Luc counter: -2%; Rab9 prom act: 12%

How did O=C(N/N=C/c1ccc2c(c1)OCO2)C(=O)Nc1ccccc1Cl do in these assays?
NPC1 prom act: 5%; ELG1 genotox: inconclusive; FLuc counter: -1%; Rab9 prom act: 0%

How did CCOCCc1nn2c(=O)cc(COC(=O)c3cccc(C)c3)nc2s1 do in these assays?
FLuc counter: 2%

How did O=C(/C=C/Nc1ccc(Oc2ccccc2)cc1)c1ccco1 do in these assays?
NPC1 prom act: 0.63µM*; ELG1 genotox: inconclusive; FLuc counter: 0.85µM*; Luc counter: inconclusive; Rab9 prom act: 0.71µM*

How did COc1ccc(C(=O)NCc2ccc3c(c2)CCN3C(C)=O)c(OC)c1 do in these assays?
FLuc counter: -7%

Results for CC(Nc1ccc2c(c1)OCCO2)C(=O)N1CCc2ccccc21 (stereo not drawn) ?
NPC1 prom act: 10%; SMN2 splice up: 16%; ELG1 genotox: 12%; FLuc counter: 27µM*; Luc counter: -1%; Rab9 prom act: 29%

What do the screens show for `CC(C)(C)c1ccc(/C=C/C(=O)NC2=NCCS2)cc1`?
NPC1 prom act: 0.5µM*; SMN2 splice up: inconclusive; ELG1 genotox: inconclusive; FLuc counter: 0.76µM*; Luc counter: -4%; Rab9 prom act: 0.4µM*

How did COc1cc(NC(=O)c2cc(CC(C)C)on2)c(OC)cc1Cl do in these assays?
NPC1 prom act: 12%; SMN2 splice up: -14%; ELG1 genotox: inconclusive; FLuc counter: 0%; Luc counter: 4%; Rab9 prom act: -3%

Results for Brc1cc2c(cc1COc1ccc(-c3nn[nH]n3)cc1)OCO2 ?
NPC1 prom act: 6%; SMN2 splice up: 15%; ELG1 genotox: 14%; FLuc counter: inconclusive; Luc counter: -2%; Rab9 prom act: 18%

What do the screens show for `CC1CCN(C(=O)c2cc(-c3ccc(Cl)c(Cl)c3)on2)CC1`?
NPC1 prom act: 11%; SMN2 splice up: inconclusive; ELG1 genotox: 15%; FLuc counter: inconclusive; Luc counter: 2%; Rab9 prom act: 24%

Results for CC1=C(C(=O)Nc2ccccc2)C(c2ccc(O)cc2)n2nc(-c3ccc(Cl)cc3)nc2N1 (stereo not drawn) ?
SMN2 splice up: 9%; FLuc counter: -17%

Results for COc1cc(NC(=O)C[n+]2ccc(C(=O)c3ccccc3)cc2)cc(OC)c1 ?
ELG1 genotox: 1%

Results for O=C(Cn1nnc(-c2ccc(N3CCOCC3)cc2)n1)N1CCOCC1 ?
NPC1 prom act: inconclusive; ELG1 genotox: 14%; FLuc counter: 11µM*; Rab9 prom act: 27%

What do the screens show for `COc1ccc(/C(N)=N/OC(=O)COc2ccccc2Cl)cc1`?
NPC1 prom act: 7%; SMN2 splice up: inconclusive; ELG1 genotox: inconclusive; FLuc counter: 21µM*; Luc counter: -7%; Rab9 prom act: 11%

What do the screens show for `CC/C(C)=N/O`?
SMN2 splice up: -3%

How did COc1cc(/C=N/NC(=O)c2ccc3c(c2)OCCO3)cc(Cl)c1O do in these assays?
NPC1 prom act: 22%; ELG1 genotox: 10%; FLuc counter: 13µM*; Rab9 prom act: 2%

How did CCc1cc2cc(C(=O)N3CCN(c4ccccc4)CC3)sc2s1 do in these assays?
NPC1 prom act: -1%; SMN2 splice up: 7%; ELG1 genotox: -1%; FLuc counter: 7%; Luc counter: -1%; Rab9 prom act: 1%

What do the screens show for `Cc1ccc(C)n1-c1ccc(-c2ccn[nH]2)cc1`?
NPC1 prom act: inconclusive; SMN2 splice up: 13µM*; ELG1 genotox: inconclusive; FLuc counter: 12µM*; Luc counter: 2%; Rab9 prom act: inconclusive
